A number with no mark means an inactive call.
system: Toxoplasma gondii RH 2F1 tachyzoites (intracellular in HFF); test: parasite survival relative to DMSO control; higher = less antiparasitic activity, active = 20 or less; conditions: 1 µM; 72 h
Protocol: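 Primary single-dose screen of the MMV Pandemic Response Box at 1 uM against T. gondii RH-2F1 (beta-galactosidase) tachyzoites in HFF cells, 72 h at 37 C. Parasite growth read by CPRG absorbance at 570 nm and normalised to DMSO-treated infected controls (% survival); pyrimethamine was the reference drug. The paper calls at least 80% inhibition a hit.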

Going from CC(N)C12CC3CC(CC(C3)C1)C2 (stereo not given) to N[C@@H]1CN(c2c(F)cc3c(=O)c(C(=O)O)cn([C@@H]4C[C@@H]4F)c3c2Cl)CC12CC2, the parasite survival falls from 78.3% to 51.8%.

First: COCCn1cnc2c(O)nc(Nc3ccccc3)nc21
Second: Cc1ccn2c(C(=O)NCc3ccccc3)c(C)nc2c1
The parasite survival of the first is higher: 67% for the first, 49.6% for the second.

First: O=C(NCc1ccc(F)cc1)c1c(O)c2ncccc2[nH]c1=O
Second: Fc1ccc(-c2nc(-c3c[nH]c4ccc(Br)cc34)[nH]c2-c2ccc(F)cc2)cc1
The parasite survival of the first is higher: 75.5% for the first, 36.6% for the second.

Compared with O=C1NC(=S)N/C1=C\c1cc(Br)cc(Br)c1O, Cc1cc(O)c2c(c1)C(=O)c1c(I)c(O)c(I)c(O)c1C2=O is lower in parasite survival: 71.6% for the first, 47% for the second.

Compared with CCNC(=O)Nc1cc(-c2ccccc2)c(-c2cncc(C(=O)O)c2)cn1, CCOc1ccc(C(=O)NCCc2ccccc2)cc1 is higher in parasite survival: 33% for the first, 60.8% for the second.

Going from CC1CCc2c(N3CCC(O)CC3)c(F)cc3c(=O)c(C(=O)O)cn1c23 (stereo not given) to O=C(c1nc2c(C(F)(F)F)cc(C3CC3)cn2c1Cl)N1CCN([C@H]2CC[C@H](O)CC2)C(=O)C1, the parasite survival falls from 51% to 21.1%.

Going from O=c1cc(OCc2ccccc2)ccn1Cc1ccccc1 to Oc1ccc(NCc2ccccc2OCc2ccccc2)cc1, the parasite survival rises from 37% to 39.5%.

Compared with CN(C(=O)C1(c2ccc(Cl)cc2)CCC1)c1ccccc1, O=C(O)COc1cccc2c1CC[C@](O)(COC(=O)N(c1ccccc1)c1ccccc1)C2 is lower in parasite survival: 83.6% for the first, 76.3% for the second.

Compared with N#C/C(=C1/SC[C@H](c2ccc(Cl)cc2Cl)S1)n1ccnc1, OB1OCc2cc(Cl)ccc21 is higher in parasite survival: 41.2% for the first, 57.2% for the second.

Going from O=C(c1ccccc1)N1CCN(c2ccccc2NC(=O)C(Cl)(Cl)Cl)CC1 to NC(=O)c1ccccc1NC(=O)c1ccc(C(=O)Nc2ccccc2C(N)=O)cc1, the parasite survival falls from 63.4% to 39.5%.

Compared with NC(=O)C(c1ccccc1)(c1ccccc1)[C@H]1CCCN(CCc2ccc3c(c2)CCO3)C1, C=CCN(C(=O)OCc1ccc([N+](=O)[O-])cc1)C1CCN(CC[C@](C)(CN(C)S(=O)(=O)c2ccccc2)c2ccccc2)CC1 is lower in parasite survival: 67% for the first, 35.5% for the second.

Going from C[C@@H](O)[C@H](N)C(=O)NS(=O)(=O)c1cccc(-c2ccc3[nH]ncc3c2)c1 to CCN(CC)S(=O)(=O)c1ccc(Cl)c(C(=O)Nc2sc3c(c2C#N)CCCC3)c1, the parasite survival rises from 40.1% to 44%.

First: CCC(CC)[C@H](NC(C)=O)[C@@H]1[C@H](O)[C@@H](C(=O)O)C[C@H]1NC(=N)N
Second: NC[C@H]1O[C@H](O[C@H]2[C@H](O)[C@@H](O[C@H]3O[C@H](CO)[C@@H](O)[C@H](N)[C@H]3O)[C@H](N)C[C@@H]2N)[C@H](N)C[C@@H]1O
The parasite survival of the first is higher: 69.6% for the first, 48.9% for the second.

Going from [N-]=[N+]=N[C@H]1C[C@H](n2ccc(=O)[nH]c2=O)O[C@@H]1CO to CC(C)(C)c1cc(CCC(=O)N2CCC2)cc(C(C)(C)C)c1O, the parasite survival falls from 73.1% to 52.9%.

Going from c1cnc(NCc2ccc(CNc3ncccn3)cc2)nc1 to OC(Cn1cncn1)(Cn1cncn1)c1ccc(F)cc1F, the parasite survival falls from 71.1% to 46%.

First: COc1cc2c(O)c3c(c(-c4ccc5c(c4)OCO5)c2cc1OC)C(=O)OC3
Second: O=C(/C=C/n1cnc(-c2cc(C(F)(F)F)cc(C(F)(F)F)c2)n1)NNc1cnccn1
The parasite survival of the first is higher: 46.1% for the first, 20.8% for the second.

With COc1ccc2sc3c(c2c1)NC(C)CNC3=O (stereo not given) the parasite survival was 6.94% (active).
Cc1cccc(C)c1C(=O)Nc1nc(-c2ccccn2)cc2ccccc12 was tested, and the parasite survival was 4.42% (active).
In the case of Cc1[nH]c2ccccc2c1CCNCc1ccc(/C=C/C(=O)NO)cc1, the parasite survival is reported as 4.12% (active).
CCCCOC(=O)Nc1cc2nc(C3CCCCC3)[nH]c2cc1N(CC)CC was tested, and the parasite survival was 5.06% (active).
In the case of COc1cc(NCc2ccc3nc(N)nc(N)c3c2C)cc(OC)c1OC, the parasite survival is reported as 3.86% (active).
In the case of Cc1ccc(S(=O)(=O)Nc2cccc3cccnc23)cc1, the parasite survival is reported as 4.22% (active).
With Nc1cc(N)c2nc(-c3ccccc3)c(Nc3ccc(F)cc3)nc2c1 the parasite survival was 7.94% (active).
For Nc1nc(N)c2c(Sc3ccccc3)cccc2n1, the parasite survival was 11.4% (active).
